Source: the supplement of paper PMC4466140

These binders were tested against AgAbp1 (assay: SPOT peptide array binding signal intensity (averaged, normalized) (arbitrary units (background-subtracted, floor 0; scale differs between SH3 domains)); higher = stronger binding of the SH3 domain to the peptide).
How it was run: (§1)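 GST-SH3 fusions from four yeast species, purified on glutathione Sepharose, were incubated at 10 μg/ml overnight at 4°C on membranes of synthetic 15-mer peptides in which cysteines were replaced with serines. Binding signal is the normalized, background-subtracted spot intensity averaged over replicates, in domain-specific arbitrary units.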

Binder | SPOT peptide array binding signal intensity
LLGRKRPVMERVVDI | ≤ 0

What follows are binders tested against AgBbc1 in the same assay as above.
How it was run: as §1

Binder | SPOT peptide array binding signal intensity
LLGRKRPVMERVVDI | 27

The binders below were run against AgBem1-D1 in the same assay as above.
How it was run: as §1

Binder | SPOT peptide array binding signal intensity
LLGRKRPVMERVVDI | 41

These binders were tested against AgBzz1-D1 in the same assay as above.
How it was run: as §1

Binder | SPOT peptide array binding signal intensity
LLGRKRPVMERVVDI | 47

The binders below were run against AgBzz1-D2 in the same assay as above.
How it was run: as §1

Binder | SPOT peptide array binding signal intensity
LLGRKRPVMERVVDI | 35

These binders were tested against AgCyk3 in the same assay as above.
How it was run: as §1

Binder | SPOT peptide array binding signal intensity
LLGRKRPVMERVVDI | 1

What follows are binders tested against AgFus1 in the same assay as above.
How it was run: as §1

Binder | SPOT peptide array binding signal intensity
LLGRKRPVMERVVDI | 142

What follows are binders tested against AgHof1 in the same assay as above.
How it was run: as §1

Binder | SPOT peptide array binding signal intensity
LLGRKRPVMERVVDI | 2.5

These binders were tested against AgHse1 in the same assay as above.
How it was run: as §1

Binder | SPOT peptide array binding signal intensity
LLGRKRPVMERVVDI | 586

What follows are binders tested against AgLsb1 in the same assay as above.
How it was run: as §1

Binder | SPOT peptide array binding signal intensity
LLGRKRPVMERVVDI | 0.25

The binders below were run against AgLsb4 in the same assay as above.
How it was run: as §1

Binder | SPOT peptide array binding signal intensity
LLGRKRPVMERVVDI | 65.5

What follows are binders tested against AgMyo5 in the same assay as above.
How it was run: as §1

Binder | SPOT peptide array binding signal intensity
LLGRKRPVMERVVDI | 3.5

Each binder was assayed against AgNbp2 in the same assay as above.
How it was run: as §1

Binder | SPOT peptide array binding signal intensity
LLGRKRPVMERVVDI | 144

Each binder was assayed against AgRvs167 in the same assay as above.
How it was run: as §1

Binder | SPOT peptide array binding signal intensity
LLGRKRPVMERVVDI | 3.67

Each binder was assayed against AgSho1 in the same assay as above.
How it was run: as §1

Binder | SPOT peptide array binding signal intensity
LLGRKRPVMERVVDI | 76.5

Each binder was assayed against AgSla1-D1-D2 in the same assay as above.
How it was run: as §1

Binder | SPOT peptide array binding signal intensity
LLGRKRPVMERVVDI | 18

Each binder was assayed against AgSla1-D3 in the same assay as above.
How it was run: as §1

Binder | SPOT peptide array binding signal intensity
LLGRKRPVMERVVDI | 0.5

These binders were tested against CaAbp1-D1 in the same assay as above.
How it was run: as §1

Binder | SPOT peptide array binding signal intensity
LLGRKRPVMERVVDI | 21

These binders were tested against CaAbp1-D2 in the same assay as above.
How it was run: as §1

Binder | SPOT peptide array binding signal intensity
LLGRKRPVMERVVDI | 51

What follows are binders tested against CaBbc1 in the same assay as above.
How it was run: as §1

Binder | SPOT peptide array binding signal intensity
LLGRKRPVMERVVDI | 99.5

What follows are binders tested against CaBem1-D1 in the same assay as above.
How it was run: as §1

Binder | SPOT peptide array binding signal intensity
LLGRKRPVMERVVDI | 60.5

Each binder was assayed against CaBzz1-D1 in the same assay as above.
How it was run: as §1

Binder | SPOT peptide array binding signal intensity
LLGRKRPVMERVVDI | 236

These binders were tested against CaBzz1-D2 in the same assay as above.
How it was run: as §1

Binder | SPOT peptide array binding signal intensity
LLGRKRPVMERVVDI | 63.5

The binders below were run against CaCyk3 in the same assay as above.
How it was run: as §1

Binder | SPOT peptide array binding signal intensity
LLGRKRPVMERVVDI | 46

What follows are binders tested against CaFus1 in the same assay as above.
How it was run: as §1

Binder | SPOT peptide array binding signal intensity
LLGRKRPVMERVVDI | 398

Each binder was assayed against CaHof1 in the same assay as above.
How it was run: as §1

Binder | SPOT peptide array binding signal intensity
LLGRKRPVMERVVDI | 0.5

These binders were tested against CaHse1 in the same assay as above.
How it was run: as §1

Binder | SPOT peptide array binding signal intensity
LLGRKRPVMERVVDI | 54

These binders were tested against CaLsb1 in the same assay as above.
How it was run: as §1

Binder | SPOT peptide array binding signal intensity
LLGRKRPVMERVVDI | ≤ 0

The binders below were run against CaLsb4 in the same assay as above.
How it was run: as §1

Binder | SPOT peptide array binding signal intensity
LLGRKRPVMERVVDI | 163

These binders were tested against CaMyo5 in the same assay as above.
How it was run: as §1

Binder | SPOT peptide array binding signal intensity
LLGRKRPVMERVVDI | 10.8

These binders were tested against CaNbp2 in the same assay as above.
How it was run: as §1

Binder | SPOT peptide array binding signal intensity
LLGRKRPVMERVVDI | 595

These binders were tested against CaRvs167 in the same assay as above.
How it was run: as §1

Binder | SPOT peptide array binding signal intensity
LLGRKRPVMERVVDI | 14.8

What follows are binders tested against CaRvs167-3 in the same assay as above.
How it was run: as §1

Binder | SPOT peptide array binding signal intensity
LLGRKRPVMERVVDI | 1.75

What follows are binders tested against CaSho1 in the same assay as above.
How it was run: as §1

Binder | SPOT peptide array binding signal intensity
LLGRKRPVMERVVDI | 374

These binders were tested against CaSla1-D1-D2 in the same assay as above.
How it was run: as §1

Binder | SPOT peptide array binding signal intensity
LLGRKRPVMERVVDI | 154

These binders were tested against CaSla1-D3 in the same assay as above.
How it was run: as §1

Binder | SPOT peptide array binding signal intensity
LLGRKRPVMERVVDI | 150

These binders were tested against ScAbp1 in the same assay as above.
How it was run: as §1

Binder | SPOT peptide array binding signal intensity
LLGRKRPVMERVVDI | 33

The binders below were run against ScBbc1 in the same assay as above.
How it was run: as §1

Binder | SPOT peptide array binding signal intensity
LLGRKRPVMERVVDI | 5.5

These binders were tested against ScBem1-D1 in the same assay as above.
How it was run: as §1

Binder | SPOT peptide array binding signal intensity
LLGRKRPVMERVVDI | 3

The binders below were run against ScBzz1-D1 in the same assay as above.
How it was run: as §1

Binder | SPOT peptide array binding signal intensity
LLGRKRPVMERVVDI | 29.5

What follows are binders tested against ScBzz1-D2 in the same assay as above.
How it was run: as §1

Binder | SPOT peptide array binding signal intensity
LLGRKRPVMERVVDI | 24.5

Each binder was assayed against ScCyk3 in the same assay as above.
How it was run: as §1

Binder | SPOT peptide array binding signal intensity
LLGRKRPVMERVVDI | 31.5

Each binder was assayed against ScFus1 in the same assay as above.
How it was run: as §1

Binder | SPOT peptide array binding signal intensity
LLGRKRPVMERVVDI | 163

Each binder was assayed against ScHof1 in the same assay as above.
How it was run: as §1

Binder | SPOT peptide array binding signal intensity
LLGRKRPVMERVVDI | 1

What follows are binders tested against ScHse1 in the same assay as above.
How it was run: as §1

Binder | SPOT peptide array binding signal intensity
LLGRKRPVMERVVDI | 552

These binders were tested against ScLsb1 in the same assay as above.
How it was run: as §1

Binder | SPOT peptide array binding signal intensity
LLGRKRPVMERVVDI | 13.2

Each binder was assayed against ScLsb2 in the same assay as above.
How it was run: as §1

Binder | SPOT peptide array binding signal intensity
LLGRKRPVMERVVDI | ≤ 0

The binders below were run against ScLsb3 in the same assay as above.
How it was run: as §1

Binder | SPOT peptide array binding signal intensity
LLGRKRPVMERVVDI | 140

Each binder was assayed against ScLsb4 in the same assay as above.
How it was run: as §1

Binder | SPOT peptide array binding signal intensity
LLGRKRPVMERVVDI | 27.5

What follows are binders tested against ScMyo3 in the same assay as above.
How it was run: as §1

Binder | SPOT peptide array binding signal intensity
LLGRKRPVMERVVDI | 4

The binders below were run against ScMyo5 in the same assay as above.
How it was run: as §1

Binder | SPOT peptide array binding signal intensity
LLGRKRPVMERVVDI | 1.5

Each binder was assayed against ScNbp2 in the same assay as above.
How it was run: as §1

Binder | SPOT peptide array binding signal intensity
LLGRKRPVMERVVDI | 254

What follows are binders tested against ScPex13 in the same assay as above.
How it was run: as §1

Binder | SPOT peptide array binding signal intensity
LLGRKRPVMERVVDI | 53.5

What follows are binders tested against ScRvs167 in the same assay as above.
How it was run: as §1

Binder | SPOT peptide array binding signal intensity
LLGRKRPVMERVVDI | 7.67

What follows are binders tested against ScSho1 in the same assay as above.
How it was run: as §1

Binder | SPOT peptide array binding signal intensity
LLGRKRPVMERVVDI | 412

Each binder was assayed against ScSla1-D1-D2 in the same assay as above.
How it was run: as §1

Binder | SPOT peptide array binding signal intensity
LLGRKRPVMERVVDI | 158

What follows are binders tested against ScSla1-D3 in the same assay as above.
How it was run: as §1

Binder | SPOT peptide array binding signal intensity
LLGRKRPVMERVVDI | 78.5

What follows are binders tested against SpAbp1-D1 in the same assay as above.
How it was run: as §1

Binder | SPOT peptide array binding signal intensity
LLGRKRPVMERVVDI | ≤ 0

The binders below were run against SpBbc1 in the same assay as above.
How it was run: as §1

Binder | SPOT peptide array binding signal intensity
LLGRKRPVMERVVDI | 5.5

Each binder was assayed against SpBzz1-D1 in the same assay as above.
How it was run: as §1

Binder | SPOT peptide array binding signal intensity
LLGRKRPVMERVVDI | 158

What follows are binders tested against SpBzz1-D2 in the same assay as above.
How it was run: as §1

Binder | SPOT peptide array binding signal intensity
LLGRKRPVMERVVDI | ≤ 0

What follows are binders tested against SpCyk3 in the same assay as above.
How it was run: as §1

Binder | SPOT peptide array binding signal intensity
LLGRKRPVMERVVDI | 1

The binders below were run against SpHof1 in the same assay as above.
How it was run: as §1

Binder | SPOT peptide array binding signal intensity
LLGRKRPVMERVVDI | 104

These binders were tested against SpHof1-2 in the same assay as above.
How it was run: as §1

Binder | SPOT peptide array binding signal intensity
LLGRKRPVMERVVDI | 9.5

The binders below were run against SpHof1-3 in the same assay as above.
How it was run: as §1

Binder | SPOT peptide array binding signal intensity
LLGRKRPVMERVVDI | 29.5

The binders below were run against SpHse1 in the same assay as above.
How it was run: as §1

Binder | SPOT peptide array binding signal intensity
LLGRKRPVMERVVDI | 470

The binders below were run against SpLsb1 in the same assay as above.
How it was run: as §1

Binder | SPOT peptide array binding signal intensity
LLGRKRPVMERVVDI | 0.5

What follows are binders tested against SpLsb4 in the same assay as above.
How it was run: as §1

Binder | SPOT peptide array binding signal intensity
LLGRKRPVMERVVDI | 140

What follows are binders tested against SpMyo1 in the same assay as above.
How it was run: as §1

Binder | SPOT peptide array binding signal intensity
LLGRKRPVMERVVDI | 5

What follows are binders tested against SpNbp2 in the same assay as above.
How it was run: as §1

Binder | SPOT peptide array binding signal intensity
LLGRKRPVMERVVDI | 99.5

What follows are binders tested against SpPex13 in the same assay as above.
How it was run: as §1

Binder | SPOT peptide array binding signal intensity
LLGRKRPVMERVVDI | 16

The binders below were run against SpRvs167 in the same assay as above.
How it was run: as §1

Binder | SPOT peptide array binding signal intensity
LLGRKRPVMERVVDI | 14.3

Each binder was assayed against SpSla1-D1-D2 in the same assay as above.
How it was run: as §1

Binder | SPOT peptide array binding signal intensity
LLGRKRPVMERVVDI | ≤ 0

These binders were tested against SpSla1-D3 in the same assay as above.
How it was run: as §1

Binder | SPOT peptide array binding signal intensity
LLGRKRPVMERVVDI | 35
